Results filed as inconclusive are left out. The source made the active and inactive calls. How the source made its calls, unless noted: active means hit-call score of the fitted dose curve at least 0.9, where 1 is the maximum; inactive means score below 0.9.
How the values were obtained:
[1] = CCTE_Shafer_MEA_dev_firing_rate_mean: CCTE's Neural Network Formation Assay for Mean Firing Rate, Shafer Lab (AID 2284031)
Procedure, shortened: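 Rat primary cortical neurons were seeded on multielectrode arrays and treated from plating through day 12, with redosing at each feed. Spontaneous spiking was recorded four times; mean firing rate AUC was fitted downward against DMSO.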

[2] = CCTE_Shafer_MEA_dev_per_burst_spike_percent: CCTE's Neural Network Formation Assay for Percent of Spikes in a Burst, Shafer Lab (AID 2284032);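 on AC50: fitted as a decrease in burst spike percentage below DMSO baseline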
Procedure, shortened: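 Rat primary cortical neurons on 16-electrode MEA wells, dosed from plating day 0 for 12 days with renewal on DIV 5 and 9; spikes-in-bursts percentage averaged over bursting electrodes, collapsed as AUC across days 5, 7, 9, 12; loss direction versus DMSO.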

[3] = CCTE_Shafer_MEA_dev_active_electrodes_number: CCTE's Neural Network Formation Assay for Number of Active Electrodes, Shafer Lab (AID 2284040; active means hit-call score of the fitted dose curve at least 0.9, where 1 is the maximum;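 on AC50: potency for loss of active electrodes versus DMSO so lower counts are hits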)
Procedure, shortened: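 Primary rat cortical neurons on 16-electrode MEA wells, exposed from day 0 through day 12 with compound renewed at DIV 5 and 9 feeds. Active electrodes (mean firing ≥5 spikes/min) counted at DIV 5, 7, 9, 12; trapezoidal AUC across days, loss-of-signal versus DMSO.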

[4] = CCTE_Shafer_MEA_dev_burst_rate: CCTE's Neural Network Formation Assay for Burst Rate, Shafer Lab (AID 2284042)
Procedure, shortened: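 Cells plated, treated day 0; recorded DIV 5, 7, 9, 12; fed and re-treated DIV 5, 9. Endpoint: bursts per recording time, active-electrode well mean, trapezoidal AUC, fitted in decreasing direction against DMSO baseline.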

[5] = CCTE_Shafer_MEA_dev_bursting_electrodes_number: CCTE's Neural Network Formation Assay for Number of Bursting Electrodes, Shafer Lab (AID 2284043; active means hit-call score of the fitted dose curve at least 0.9, where 1 is the maximum;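 on AC50: potency is for loss of bursting electrodes relative to DMSO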)
Procedure, shortened: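 Primary rat cortical neurons plated on 16-electrode MEA wells, exposed from day 0 with compound renewed at DIV 5 and 9. Electrodes bursting ≥1 burst per 2 min counted on days 5, 7, 9 and 12; trapezoidal AUC across days, fitted for loss versus DMSO.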

[6] = CCTE_Shafer_MEA_dev_per_burst_interspike_interval: CCTE's Neural Network Formation Assay for Burst Interspike Interval, Shafer Lab (AID 2284044);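 further: mean spike spacing inside bursts as AUC over recordings on days 5 7 9 12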
Procedure, shortened: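 Primary rat cortical neurons on 48-well MEA plates, exposed from day 0 through day 12, treatment renewed at DIV 5 and 9. Within-burst interspike interval recorded days 5, 7, 9, 12, well-averaged, summarised as AUC; negative fit versus DMSO.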

[7] = CCTE_Shafer_MEA_dev_burst_duration_mean: CCTE's Neural Network Formation Assay for Mean Burst Duration, Shafer Lab (AID 2284045)
Procedure, shortened: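 Primary rat cortical neurons on 48-well 16-electrode MEA plates, exposed from day 0 with renewal at DIV 5 and 9; spontaneous activity recorded on days 5, 7, 9, 12. Well-mean burst duration across bursting electrodes, collapsed as trapezoidal AUC; DMSO baseline.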

[8] = CCTE_Shafer_MEA_dev_interburst_interval_mean: CCTE's Neural Network Formation Assay for Mean Interburst Interval, Shafer Lab (AID 2284046);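 further: well-mean interburst interval of bursting electrodes as AUC over four recording days; curve fitted for decrease in interburst interval relative to DMSO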
Procedure, shortened: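 Developing rat cortical networks on 48-well MEAs receive compound from the day of plating. Burst intervals from each active electrode are averaged per well, and AUC over the recording days is fitted in the negative direction against DMSO.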

[9] = CCTE_Shafer_MEA_dev_inter_network_spike_interval_mean: CCTE's Neural Network Formation Assay for Mean Inter-network Spike Interval, Shafer Lab (AID 2284047)
Procedure, shortened: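 Rat cortical cultures, 1.5 x 10^5 cells/well on 48-well MEA plates; continuous exposure days 0–12, medium and compound refreshed DIV 5, 9. Mean time between consecutive network-spike peaks; AUC across DIV 5/7/9/12; DMSO baseline, negative fitting direction.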

[10] = CCTE_Shafer_MEA_dev_network_spike_number: CCTE's Neural Network Formation Assay for Number of Network Spikes, Shafer Lab (AID 2284048)
Procedure, shortened: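 Primary rat cortical neurons on PEI/laminin 48-well MEA plates, dosed from plating day 0 for 12 days, renewed at DIV 5 and 9. Network spike counts recorded DIV 5, 7, 9, 12, collapsed as trapezoidal AUC; DMSO baseline.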

[11] = CCTE_Shafer_MEA_dev_network_spike_peak: CCTE's Neural Network Formation Assay for Mean Number of Electrodes in Network Spike, Shafer Lab (AID 2284049);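 on AC50: fitted for loss of signal meaning fewer electrodes in network spikes than DMSO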
Procedure, shortened: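 Network-spike peak electrode count from recordings on days 5, 7, 9 and 12 was combined as trapezoidal area under the curve. Rat cortical cultures were treated continuously from plating, with compound renewed at each feed (DIV 5, 9); fits versus DMSO.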

[12] = target: Estrogen receptor (Homo sapiens) (UniProt P03372); experiment: CCTE_Deisenroth_AIME_384WELL_LUC_Active: CCTE's 384-well Estrogen Receptor Transactivation Assay with AIME metabolic competence (ERTA luciferase; metabolism positive), Deisenroth Lab (AID 2284030; active means hit-call score of the fitted dose curve at least 0.9, where 1 is the maximum)
Sequence of Estrogen receptor (Homo sapiens) (P03372 whole entry, looked up): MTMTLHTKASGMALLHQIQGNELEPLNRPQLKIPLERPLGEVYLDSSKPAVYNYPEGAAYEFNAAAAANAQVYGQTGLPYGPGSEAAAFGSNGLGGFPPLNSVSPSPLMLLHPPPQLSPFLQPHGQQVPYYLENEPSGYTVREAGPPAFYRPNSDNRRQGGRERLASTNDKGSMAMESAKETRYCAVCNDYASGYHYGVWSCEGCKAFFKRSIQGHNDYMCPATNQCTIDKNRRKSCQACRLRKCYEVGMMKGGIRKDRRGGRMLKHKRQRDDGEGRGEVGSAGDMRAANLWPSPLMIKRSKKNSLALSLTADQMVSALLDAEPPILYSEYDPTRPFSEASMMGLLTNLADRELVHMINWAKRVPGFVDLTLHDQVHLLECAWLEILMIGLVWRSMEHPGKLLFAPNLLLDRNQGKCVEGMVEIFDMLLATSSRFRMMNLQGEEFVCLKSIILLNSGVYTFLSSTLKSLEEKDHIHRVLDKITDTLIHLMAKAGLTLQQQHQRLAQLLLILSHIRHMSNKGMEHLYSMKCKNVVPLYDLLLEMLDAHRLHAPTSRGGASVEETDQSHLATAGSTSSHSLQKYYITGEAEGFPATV
Procedure, shortened: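 Chemicals (10-point, 0.002-200 uM) were first incubated 2 hours with alginate-immobilized induced male Sprague Dawley rat liver S9. The conditioned medium was then applied to VM7Luc4E2 cells for 24 hours, with ER luciferase induction read by luminescence relative to 17beta-estradiol.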

[13] = CCTE_Deisenroth_AIME_384WELL_CTox_Active: Cytotoxicity Assessment (CTOX) in CCTE's 384-well Estrogen Receptor Transactivation Assay with AIME metabolic competence (metabolism positive), Deisenroth Lab (AID 2284037; active means hit-call score of the fitted dose curve at least 0.9, where 1 is the maximum;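 further: chemicals first conditioned 2 h by alginate-bound induced rat liver S9 before cells; activity means signal loss indicating cell death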)
Procedure, shortened: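 Chemicals pre-incubated 2 hours with alginate-immobilised phenobarbital/beta-naphthoflavone-induced male Sprague Dawley rat liver S9, then conditioned medium applied 24 hour to VM7Luc4E2 cells. Viability by fluorogenic protease substrate; 10-point series 0.002 - 200 uM.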

[14] = CCTE_Deisenroth_AIME_384WELL_CTox_Inactive: Cytotoxicity Assessment (CTOX) in CCTE's 384-well Estrogen Receptor Transactivation Assay without AIME metabolic competence (metabolism negative), Deisenroth Lab (AID 2284039; active means hit-call score of the fitted dose curve at least 0.9, where 1 is the maximum;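 further: cell viability via live-cell protease substrate cleaved to fluorescent probe; cells exposed 24 h to medium preincubated 2 h with alginate-water beads without S9; loss of fluorescence signal means loss of viability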)
Procedure, shortened: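 Metabolism-negative arm: chemicals (10-point, 0.002 - 200 uM) preincubated 2 h with alginate-water lids, medium moved onto VM7Luc4E2 cells for 24 h. Fluorescent live-cell protease readout; bidirectional curve fit.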

[15] = target: Estrogen receptor (Homo sapiens) (UniProt P03372); experiment: CCTE_Deisenroth_AIME_384WELL_LUC_Shift: CCTE's 384-well Estrogen Receptor Transactivation Assay with AIME metabolic competence data shift (ERTA luciferase; difference in metabolism positive and negative), Deisenroth Lab (AID 2284041);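 further: shift is response with S9 minus without S9 so positive means metabolism raised ER signal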
Procedure, shortened: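 Chemicals (0.002–200 uM, 10 points) pre-incubated 2 h with alginate-encapsulated induced male Sprague Dawley rat liver S9 or S9-free, then medium applied 24 h to VM7Luc4E2 cells; luciferase. Endpoint is per-concentration difference, S9-positive minus negative.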

DIO2 (gene 1734) = experiment: CCTE_GLTED_hDIO2: CCTE's human Deiodinase 2 (DIO2) Inhibition Assay, Great Lakes Toxicology and Ecology Division (GLTED) Lab (AID 2284050; active means hit-call score of the fitted dose curve at least 0.9, where 1 is the maximum)
Procedure, shortened: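 hDIO2 enzyme + test chem, 3 h → free iodide from substrate; step 2: Sandell-Kolthoff (Ce IV reduction by As, iodide-catalysed), spectrophotometric read. Triplicate plates; DMSO = baseline.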

[16] = CCTE_Shafer_MEA_acute_cross_correlation_HWHM: CCTE's Neural Acute Assay for Cross Correlation at Half Width at Half Maximum, Shafer Lab (AID 2284026);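 further: spontaneous network firing of rat primary cortical neurons on multiwell microelectrode arrays; percent change per well from pre-dose baseline in spike cross-correlogram half width; hits are a decrease in cross-correlogram half width relative to DMSO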
Procedure, shortened: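 Rat primary cortical neurons on 48-well MEA plates; 40-min baseline and 40-min post-exposure recordings at 37 C on DIV 13 or 15, compounds 0.03-40 uM. Spikes detected at 8x rms noise; percent change in cross-correlogram HWHM per well vs baseline.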

[17] = CCTE_Shafer_MEA_acute_synchrony_index: CCTE's Neural Acute Assay for Synchrony, Shafer Lab (AID 2284027);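 further: fitted for loss of signal so actives lower synchrony relative to DMSO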
Procedure, shortened: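 Readout is percent change in the unitless network synchrony index (0 low, 1 high) between a 40-min baseline and a 40-min recording in compound. Cultures were primary rat cortical neurons on MEAs, treated at 0.03-40 uM on DIV 13 or 15.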

[18] = target: Estrogen receptor (Homo sapiens) (UniProt P03372); experiment: CCTE_Deisenroth_AIME_384WELL_LUC_Inactive: CCTE's 384-well Estrogen Receptor Transactivation Assay without AIME metabolic competence (ERTA luciferase; metabolism negative), Deisenroth Lab (AID 2284038; active means hit-call score of the fitted dose curve at least 0.9, where 1 is the maximum;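 further: VM7Luc4E2 breast cells given medium preincubated 2 h with S9-free microspheres; hits raise estrogen receptor luciferase signal so potencies reflect agonists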)
Procedure, shortened: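 Metabolism-negative mode: chemicals (10-point, 0.002–200 uM) held 2 h with alginate-water microspheres, then conditioned medium applied to VM7Luc4E2 cells for 24 h. Luciferase induction referenced to 17beta-estradiol.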

Measured: AC50

O=P(O)(O)OCCC(F)(F)C(F)(F)C(F)(F)C(F)(F)C(F)(F)C(F)(F)F
active: [5] 0.1 µM
inactive: [1] | [2] | [3] | [4] | [6] | [7] | [8] | [9] | [10] | [11]

CC/C=C\CCOC(C)=O
inactive: [12] | [13] | [14] | [15]

FC(F)(F)C(F)(F)CNCC(F)(F)C(F)(F)F
not listed: [12] | [13] | [14] | [15] | DIO2 (gene 1734) | [16] | [17] | [18]
inactive: all other assays above

FC(F)(F)C(F)(F)C(F)(F)C(F)(F)C(F)(F)C(F)(F)CC1CO1 (centres undefined)
inactive: [1] | [2] | [4] | [6] | [7] | [8] | [9] | [10] | [11]

FC(F)(F)C(F)(F)C(F)(F)C(F)(F)C(F)(F)CCI
active: [2] 22.2 µM | [3] 15 µM | [5] 0.822 µM | [11] 22.3 µM
inactive: [1] | [4] | [6] | [7] | [8] | [9] | [10]

CC(Cc1ccc(O)c(O)c1)C(C)Cc1ccc(O)c(O)c1 (centres undefined)
active: DIO2 (gene 1734) 19.3 µM

CCCCCCOC(=O)c1ccccc1O
inactive: [16] | [17]

O=C(O)C(F)(F)C(F)(F)C(F)F
not listed: [12] | [13] | [14] | [15] | DIO2 (gene 1734) | [16] | [17] | [18]
inactive: all other assays above

CCCCCCC(C)OC(=O)CCCCC(=O)OC(C)CCCCCC (centres undefined)
inactive: [12] | [18] | [14] | [15]
